SMILES strings stand for the structures. The campaign covered roughly 300,000 compounds. About 3,200 (1.1%) were called active.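 The calls were made as follows: active = inhibition above the campaign mean inhibition plus 3 SD (cut at about 35% in these data); inactive = the rest.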 Shown is part of a subset that was picked to be rich in actives.

In this assay the target is Glutathione S-transferase omega-1 (Homo sapiens) (UniProt P78417). The assay is described as follows: inhibitors of recombinant GSTO1, primary screen, counter-screen for RBBP9 inhibitor project, biochemical, fluorescence polarization (AID 1974).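 Also: 0% = GSTO1-1 with DMSO and 100% = wells lacking GSTO1-1 enzyme.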 To be noted: recombinant GSTO1, activity-based probe fluorescence polarization; at 5.96 µM; hits give high values. Background: The purpose of a counterscreen is to sort out artefacts and off-target activity.
Chain of Glutathione S-transferase omega-1 (Homo sapiens) (P78417 whole entry, looked up): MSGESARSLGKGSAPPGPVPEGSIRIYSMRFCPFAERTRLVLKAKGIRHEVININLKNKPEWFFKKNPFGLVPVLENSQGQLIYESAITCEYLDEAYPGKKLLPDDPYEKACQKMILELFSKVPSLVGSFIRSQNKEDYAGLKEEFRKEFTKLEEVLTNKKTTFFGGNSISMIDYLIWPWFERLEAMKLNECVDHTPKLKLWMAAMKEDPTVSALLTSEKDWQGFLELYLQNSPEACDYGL
`Cc1cc(C)cc(NC(=O)COc2coc(CN3CCN(c4ccccc4)CC3)cc2=O)c1`: the inhibition was -4.3% (inactive). The value for `Cc1nc2ccccc2c(=O)n1-c1ccc(F)c(NC(=O)c2cccs2)c1` was -6.66% (inactive). The value for `CCN(C(=O)COC(=O)c1cc(NS(=O)(=O)c2ccc(Cl)c([N+](=O)[O-])c2)ccc1O)C1CCCCC1` was 38.5% (active); that for `Cc1ccc(/C=N/NC(=O)CN2CCN(Cc3ccccc3)CC2)s1` was -7.48% (inactive). Take `Cc1cc(C)c(S(=O)(=O)NCC(c2ccc3c(c2)OCO3)N2CCOCC2)c(C)c1` (centres undefined): the inhibition is 3.98% (inactive). Turning to `O=c1cc(CCl)nc2scc(-c3ccccc3)n12`, the inhibition was 85.3% (active). The value for `CCN(C(=O)CSc1nnc(-c2ccc(OC(F)F)cc2)n1N)C1CCS(=O)(=O)C1` (centres undefined) was -5.72% (inactive).

As to `CC(C)(C)C(=O)COC(=O)c1cc(S(=O)(=O)N2CCCCC2)ccc1N1CCOCC1`, the inhibition was -0.05% (inactive). The value for `CCC(c1nnc(SCC(=O)NNC(=O)c2ccccc2)n1Cc1ccccc1)N(C)C` (centres undefined) was 1.64% (inactive); that for `O=S(=O)(Nc1ccc(O)c2ccccc12)c1ccc(OC(F)(F)F)cc1` was 67.3% (active); that for `CN1C(C(=O)NCc2ccco2)CC2Cn3c(nc4ccccc43)C21` (centres undefined) was 6.49% (inactive). The value for `CCOC(=O)c1c(-c2ccc(C)cc2)csc1/N=C(\C)C1=C(O)c2ccccc2C1=O` was 7.75% (inactive); that for `CC[N+](C)(CC)CCC[n+]1c(-c2ccccc2)c2cc(N)ccc2c2ccc(N)cc21` was 92.8% (active); that for `O=C(N/N=C/c1c(Cl)[nH]c2ccccc12)c1sc2ccccc2c1Cl` was -18.9% (inactive). The value for `CC(OC(=O)CCC(=O)c1ccccc1)C(=O)Nc1ccc(F)cc1` (centres undefined) was 3.4% (inactive).

For `O=C(NCCC1CCCCN1S(=O)(=O)c1ccc(Cl)cc1)C(=O)NCc1ccco1` (centres undefined), the inhibition is -0.26% (inactive). The value for `Cc1ccc2nc(-c3ccncc3)cc(C(=O)Nc3ccncc3)c2c1` was 0.09% (inactive); that for `CCOc1ccc(CCNC(=O)CN2C(=O)NC3(CCc4ccccc43)C2=O)cc1OCC` (centres undefined) was 1.55% (inactive). The value for `Cc1[nH][nH]c(=O)c1C(c1ccc(-c2ccc(Cl)cc2)o1)c1c(C)[nH][nH]c1=O` was 65.6% (active); that for `CCOC(=O)[C@H]1[C@H]2COc3ccc(OC)cc3[C@@H]2N2C(=O)c3ccc(F)cc3NC(=O)[C@@]12C` was 8.55% (inactive); that for `Cc1nc2nc(C)c(CCC(=O)N3CCN(c4ccccc4)CC3)c(C)n2n1` was 8.27% (inactive). For `CC1CCN(C(=O)COC(=O)c2cc(S(=O)(=O)N3CCOCC3)ccc2Cl)CC1`, the inhibition is -3.67% (inactive). As to `Cc1ccccc1NC(=O)COc1cccc2c1CCNC2=O`, the inhibition is 0.64% (inactive). The value for `COc1ccc(-c2csc(Cc3nc(O)cs3)n2)cc1` was 8.36% (inactive). The value for `Cc1c(CC(=O)N2CCN(C(=O)C3COc4ccccc4O3)CC2)c(=O)oc2c(O)c(O)ccc12` (centres undefined) was 45.1% (active). The value for `CCN(CC(=O)NCc1ccc(Cl)cc1)C(=O)CSc1ccccc1` was -6.37% (inactive); that for `CCCCCCSc1ccc([C@@H]2[C@@H]3C(=O)N(CC)C(=O)[C@@H]3[C@]3(C(=O)OC)CCCCN23)cc1OC` was -5.28% (inactive). With `O=[N+]([O-])c1ncc(Br)cc1Nc1ccccc1`, the inhibition was 13.4% (inactive). In the case of `CCCn1c(C)cc(-c2csc(NC(=O)CCc3nc4ccccc4c(=O)[nH]3)n2)c1C`, the inhibition was -4.01% (inactive).

Regarding `O=C(CCc1[nH]c2ccccc2c1Sc1ccccc1)N(CCO)CCO`, the inhibition was 3.25% (inactive). The value for `CCOCCn1[nH]c2ccccc2c1=O` was 1.49% (inactive); that for `CCOC(=O)c1c(C)oc2cc(Sc3ccccc3)c(O)c(O)c12` was 47.9% (active).

As for `O=c1c(/C=N/O)coc2ccc(Cl)cc12`, the inhibition was 38.5% (active). The value for `CCCC(=O)Nc1ccc2c(c1)nc(CCNC(=O)c1ccco1)n2C` was 5.94% (inactive). As for `CC(=O)C12CC(C)=C(C)CC1CC1C3CCC4=CC(=O)CCC4(C)C3CCC12C` (centres undefined), the inhibition was 0% (inactive). The value for `C[C@H]1CC[C@]2(O[C@@H](CCO)C[C@@H](O)[C@@H]2O)O1` was 1.91% (inactive); that for `Cc1ccc(S(=O)(=O)N2[C@@H](c3ccccc3F)C(C(=O)O)=CC[C@H]2c2ccc(Cl)cc2)cc1` was -60.4% (inactive); that for `CC/C(=N/Nc1ccccc1)c1cnnc(SC)n1` was 46.9% (active). The value for `COc1cccc(CC(=O)Nc2nc(-c3ccc(OC)c(OC)c3)cs2)c1` was -14.6% (inactive); that for `O=C(Nc1ccc(S(=O)(=O)N2CCCCC2)cc1)C1CCN(C(=O)c2ccc(F)cc2)CC1` was -4.69% (inactive); that for `CC(=O)c1c(C)[nH]c(C(=O)CN2C(=O)NC(C)(C)C2=O)c1C` was -0.38% (inactive). Consider `COc1ccc2oc(C(=O)N(CC(C)C)C3CCS(=O)(=O)C3)c(C)c2c1` (centres undefined), for which the inhibition is -0.98% (inactive). The value for `CNC(=S)NNC(=O)c1oc2nc(-c3ccccc3)cc(-c3ccco3)c2c1N` was 3.57% (inactive).

`CNC(C)C#Cc1ccc2sc3cc(OC)c(OC)cc3c(=O)c2c1` (centres undefined): the inhibition is 0.59% (inactive).

`CCOC(=O)C1=C(c2ccc(OC)cc2)C(=O)c2ccccc2C1=O`: the inhibition is 40.5% (active). The value for `CCC1(c2ccccc2)NC(=O)N(CC(=O)Nc2ccccc2C(=O)NC2CCCC2)C1=O` (centres undefined) was 8.02% (inactive); that for `Cc1ccc2occ(/C=N/NC(=O)c3ccccc3C)c(=O)c2c1` was 23.9% (inactive). The value for `Cc1ccc(/C=C2\SC(=S)N(CCC(=O)Nc3ccc(O)cc3)C2=O)cc1` was -1.64% (inactive); that for `COc1ccc(-n2ncc3c(SCC(=O)NNC(C)=O)ncnc32)cc1` was -13% (inactive); that for `Oc1ccc(N=Cc2sc3ccccc3c2Cl)cc1` was 87.7% (active). The value for `CN1CCN(/N=C/c2ccc(-c3ccc([N+](=O)[O-])cc3)o2)CC1` was 3.62% (inactive); that for `O=C(OCc1nnc(-c2ccccc2)o1)c1cc(=O)[nH]c2ccccc12` was 8.64% (inactive); that for `O=C(NCc1ccccn1)Nc1ccc(Cl)cc1` was -3.8% (inactive). Take `Cc1nc2ncnn2c(C)c1CCC(=O)N1CCN(C(=O)c2ccco2)CC1`: the inhibition was 50.8% (active).

On to `Brc1ccc(CSc2ccc(-c3ccco3)nn2)cc1`, for which the inhibition was -3.33% (inactive).

As to `CN1C(=O)CC(c2ccccc2)C1=O` (centres undefined), the inhibition is 7.68% (inactive).

For `Cc1[nH][nH]c(=O)c1C(c1ccc2c(c1)OCO2)c1c(C)[nH][nH]c1=O`, the inhibition was 17.4% (inactive). The value for `O=C(NCCN1CCOCC1)c1cc(-c2cccs2)nc2ccccc12` was -2.35% (inactive). The value for `Cc1nn(-c2ccccc2)c2c1C(c1ccc(F)cc1)C(C#N)=C(N)O2` (centres undefined) was 25.3% (inactive); that for `NC(=O)NCCCC(=O)O` was 6.89% (inactive); that for `CCOC(=O)c1ccccc1NC(=O)c1c(N)n(C)c(=O)[nH]c1=O` was -3.83% (inactive).

With `Cn1c(SCC(=O)N/N=C/c2ccc(O)c(O)c2)nc2ccccc21`, the inhibition was 52% (active).

In the case of `CCOC(=O)c1ccccc1C(=O)N1CCOCCOCCOCC1`, the inhibition is 0.47% (inactive). The value for `Cn1c(NC(=O)c2ccccc2)nc2ccccc21` was 4.42% (inactive); that for `CCC(C)NC(=O)C1c2ccccc2Oc2ccccc21` (centres undefined) was 2.29% (inactive). For `Cc1ccc(NS(=O)(=O)c2ccc(C(=O)NCCCN3CCOCC3)cc2)cc1`, the inhibition was 10.7% (inactive). The value for `Oc1cccc(/C=N/Nc2ccc(Cl)nn2)c1O` was 73% (active); that for `NC(=O)C1=C[C@@H](c2ccc3c(c2)OCO3)C[C@@H](OCCCCO)O1` was 14.6% (inactive). The value for `COCCCN(C(=O)CSCc1ccc(C)cc1)c1c(N)n(Cc2ccccc2)c(=O)[nH]c1=O` was -12.2% (inactive). The value for `O=[N+]([O-])c1ccc(S(=O)(=O)Nc2cccc(-c3ccc(N4CCCC4)nn3)c2)cc1` was -8.25% (inactive). Turning to `CCN(CC)CCn1c2c(c(SCC(=O)Nc3nc4ccccc4s3)nc1=O)CCCC2`, the inhibition is -6.43% (inactive). The value for `O=c1[nH]c(=O)c2nc3ccccc3nc2[nH]1` was 5.15% (inactive). Regarding `Cc1cccc(N2CCN(c3ccc(NC(=O)/C=C\C(=O)O)cc3)CC2)c1`, the inhibition was 42.2% (active). The value for `CN(C)c1ccc(S(=O)(=O)NCC(=O)NCC2CCCCC2)cc1[N+](=O)[O-]` was -5.25% (inactive); that for `CCOc1c(Br)cc(/C=C2\C(=O)N(CCC#N)N=C2C)cc1OC` was 39.6% (active). The value for `CN(C)C1=NC[C@H](Cc2ccccc2)N1CCc1ccc(F)cc1` was 0.73% (inactive); that for `COC(=O)c1ccc2ccccc2c1OC1OC(CO)C(O)C(O)C1NC(C)=O` (centres undefined) was 2.04% (inactive); that for `O=C(Cc1ccc(Br)cc1)NCCN1CCOCC1` was -0.16% (inactive). The value for `CSc1ccccc1NC(=O)c1cnc2sc(C)cn2c1=O` was -0.65% (inactive); that for `O=C(Nc1cc(S(=O)(=O)N2CCOCC2)ccc1OCC(F)(F)F)c1ccc(N2CCCC2=O)cc1` was 6.19% (inactive).

Turning to `O=C(NCc1ccccc1Cl)C(=O)NCC1CCCN1S(=O)(=O)c1cccs1` (centres undefined), the inhibition is 4.65% (inactive). The value for `CCC(C)(C)NC(=O)C1c2ccccc2Oc2ccccc21` was 3.61% (inactive); that for `CS(=O)(=O)n1nc(-c2ccco2)nc1N` was -5.37% (inactive). The value for `Oc1ccc(N=Nc2nccs2)c(O)c1` was 36.6% (active); that for `CC(NC(=O)COC(=O)c1cc(=O)[nH]c2ccccc12)c1ccccc1` (centres undefined) was -7.45% (inactive); that for `COc1cc(/C=C2/C(=O)NN(c3cccc(Cl)c3)C2=O)cc(Br)c1O` was -21.9% (inactive).

Take `CCN1CC=C2C(C#N)=C(N)C(C#N)(C#N)[C@H](c3ccoc3)[C@H]2C1`: the inhibition was 38% (active). The value for `CCCCn1c(N)c(N(CC(C)C)C(=O)c2cnc(C)cn2)c(=O)[nH]c1=O` was -0.67% (inactive). The value for `Cc1cccn2c(=O)nc(SCC(=O)NCc3ccccc3Cl)nc12` was 0.44% (inactive).

Broadly, the inhibition is the relative decrease from the control value, in per cent.

These data come from PubChem BioAssay AID1974 (The Scripps Research Institute Molecular Screening Center, 2009).
